Measurements taken from PubChem BioAssay (Tox21).
Results filed as inconclusive are left out. Unmarked numbers belong to inactive results. The source made the active and inactive calls. The call rests on the fitted dose curve; in most records, active means well fitted inhibition curve with a large enough effect in the signal ratio in the repeat runs (not every such curve was filed as active); inconclusive means weak or mixed curves, or effect the other way; inactive means no such curve, though single readings can be large or run the other way; the % refers to the signal ratio.

biological target: Glucocorticoid receptor (Homo sapiens) (UniProt P04150); assay: qHTS assay to identify small molecule antagonists of the glucocorticoid receptor (GR) signaling pathway (AID 720692); settings: GR-bla HeLa, beta-lactamase FRET ratio, dexamethasone-stimulated, 18 h; series mostly up to 58.5 µM; activity change, negative = inhibition: at the top concentration
Text: U.S. Tox21 Program National Center for Advancing Translational Sciences [NCATS] NIH Chemical Genomics Center [NCGC] U.S. Environmental Protection Agency [EPA] National Institutes of Environmental Health Sciences [NIEHS] National Toxicology Program [NTP] U.S. Food and Drug Administration [FDA] Tox21 Assay Overview: The Glucocorticoid receptor (GR) is one of the members of the nuclear receptor family of ligand-dependent transcription factors. GR plays a critical role in carbohydrate, protein and lipid metabolisms and programmed cell death. CellSensor GR-bla HeLa cell line (Invitrogen) contains a beta-lactamase reporter gene under the control of the glucocorticoid response element stably integrated into HeLa cells, a cervical cancer cell line that expresses glucocorticoid receptor. The activation of the reporter gene under culture conditions can be detected by fluorescence intensity. This cell line has been used to screen the Tox21 10K compound library and to identify the compounds that inhibit the GR signaling.
Tox21 Assay Protocol Summary: The GR-bla HeLa cells were dispensed at 1500 cells/5 ul/well in 1536-well black wall/clear bottom plates using a Multidrop Combi (ThermoFisher Scientific, Waltham, MA) dispenser. After the assay plates were incubated at a 37 C/5% CO2 incubator for 4 hours, 23 nL of compounds dissolved in DMSO, positive controls or DMSO only was transferred to the assay plate by a pintool station (Kalypsys, San Diego, CA), followed by addition of 1 uL of dexamethasone (5 nM, final concentration in the well). The plates were incubated at 37 C for 18 hours. After 1 uL of LiveBLAzerTM B/G FRET substrate was added using a Flying Reagent Dispenser (Aurora Discovery, San Diego, CA), the plates were incubated at room temperature for 2 hours, and fluorescence intensity was measured by an Envision plate reader (PerkinElmer, Shelton, CT).
On the % scale 0 is the no-effect control and ±100 the full control effect.

Sequence of Glucocorticoid receptor (Homo sapiens) (P04150 whole entry, looked up): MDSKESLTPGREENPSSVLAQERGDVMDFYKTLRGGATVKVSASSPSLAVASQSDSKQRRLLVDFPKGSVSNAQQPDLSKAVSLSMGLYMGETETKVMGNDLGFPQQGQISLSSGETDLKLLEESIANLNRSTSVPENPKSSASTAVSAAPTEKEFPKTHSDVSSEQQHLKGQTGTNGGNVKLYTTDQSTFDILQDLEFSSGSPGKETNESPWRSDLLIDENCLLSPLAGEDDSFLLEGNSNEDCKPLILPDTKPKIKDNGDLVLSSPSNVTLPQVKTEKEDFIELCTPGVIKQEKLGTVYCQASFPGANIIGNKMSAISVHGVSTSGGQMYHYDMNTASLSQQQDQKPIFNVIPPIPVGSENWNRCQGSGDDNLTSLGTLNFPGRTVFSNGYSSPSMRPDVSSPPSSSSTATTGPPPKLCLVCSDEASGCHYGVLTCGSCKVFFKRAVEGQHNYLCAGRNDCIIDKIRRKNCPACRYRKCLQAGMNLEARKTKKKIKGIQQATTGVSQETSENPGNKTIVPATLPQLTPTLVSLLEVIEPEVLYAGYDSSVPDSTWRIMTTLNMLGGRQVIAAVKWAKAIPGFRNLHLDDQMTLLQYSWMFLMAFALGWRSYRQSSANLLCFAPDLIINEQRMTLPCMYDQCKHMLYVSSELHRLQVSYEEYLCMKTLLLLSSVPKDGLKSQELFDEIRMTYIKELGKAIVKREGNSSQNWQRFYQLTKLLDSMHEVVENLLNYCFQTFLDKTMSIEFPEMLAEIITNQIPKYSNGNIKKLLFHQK

Structure (SMILES) | activity change, negative = inhibition | outcome
CC(C)(C)NC[C@H](O)COc1cccc2c1CCCC2=O | 3% [at 27 µM] | 
CC1(C)Oc2ccc(C#N)cc2[C@@H](N2CCCC2=O)[C@@H]1O |  | inactive
N[C@@H](Cc1ccc(O)cc1)C(=O)O | 11.4% | 
CC(C)Nc1ccccc1 | -6.72% | 
OCC(O)CN1CCN(c2ccccc2)CC1 (stereo not given) | 13.6% | 
CC(C)CO | -9.08% [at 78.9 µM] | 
CC(CO)(CO)CO | -0.741% [at 78.9 µM] | 
O=C(O)CNC(=O)CNC(=O)CNC(=O)CSC(=O)c1ccccc1 | -4.49% | 
CC(=O)O[C@H]1C[C@@H]2CC[C@@]1(C)C2(C)C | 8.1% | 
C=C(C)C1CC=C(C)C(=O)C1 (stereo not given) | 2.26% | 
O=C[O][Al]([O]C=O)[O]C=O | -5.28% | 
O=C(Cn1ccnc1[N+](=O)[O-])NCc1ccccc1 | -13% | 
CC(=O)CCC1=C(C)CCCC1(C)C | -2.05% | 
CN1C[C@@H]2C[C@H]1CN2c1cc2c(cc1F)c(=O)c(C(=O)O)cn2C1CC1 | 22.7% | 
CCCSSCCC | 2.62% | 
O=C1CCCCO1 | -12.3% | 
Cc1c(Cl)cccc1Cl | 2.23% | 
O=C(O)c1cc2ccccc2nc1C(=O)O | -3.06% | 
COc1nc(N)nc2nc[nH]c12 | 4.97% | 
Cc1ccc(N)cc1S(=O)(=O)O | -3.56% | 

Structure (SMILES) | activity change, negative = inhibition | outcome
CCC(=O)CC | -0.0115% | 
N#Cc1ccccc1O | 2.95% | 
CN(C)CC/C=C1/c2ccccc2COc2ccc(CC(=O)O)cc21 | -4.82% | 
CC(=O)CC(=O)Nc1ccc(C)cc1C | -0.766% | 
N[C@@H](CSCCCO)C(=O)O | 11.1% | 
CCCCOCCOC(=O)COc1ccc(Cl)cc1Cl | 2.52% | 
CCC(C)C(C)=O (stereo not given) | 14.5% | 
C=CCSSCCC | -9.59% | 
CCCC(=O)Nc1ccc(OCC(O)CNC(C)C)c(C(C)=O)c1 (stereo not given) | 3.33% [at 27 µM] | 
C=CCN1C[C@H](C(=O)N(CCCN(C)C)C(=O)NCC)C[C@@H]2c3cccc4[nH]cc(c34)C[C@H]21 | 1.66% | 
CC1OCCC1=O (stereo not given) | 10.6% | 
COc1ccc(CCO)cc1 | -3.12% | 
O=Cc1cc2ccccc2o1 | -2.52% | 
CCCCCCCCCCCCCCC(=O)NC(CO)CCCCCCCCCCCCCC (stereo not given) | -8.75% [at 78.9 µM] | 
C/C=C(\C)C(C)=O | -7.42% | 
COc1c2occc2c(OC)c2c(=O)cc(C)oc12 | 10.1% [at 27 µM] | 
CC(C)COC(=O)c1ccccc1 | 24.9% | 
COC(=O)CCCCC(=O)O | 6.68% | 
CCCC(CC)c1ccccc1 (stereo not given) | 8.36% | 
OC[C@H]1O[C@@H](O[C@@H]2[C@@H](CO)O[C@](O)(CO)[C@H]2O)[C@H](O)[C@@H](O)[C@H]1O | 1.13% | 
